Data published in PubChem BioAssay (EPA / NIEHS).
“And” between values parts separate entries of the source, which are not always exact repeats. Equal entries are not always repeated. Records with an inconclusive call do not appear. Some compounds were tested as several samples or in several runs, with calls that do not always agree. The source made the active and inactive calls. How the source made its calls, unless noted: active means hit-call score of the fitted dose curve at least 0.9, where 1 is the maximum; inactive means score below 0.9.

How the values were obtained:
[1] = read-out: Intercellular Adhesion Molecule 1 (ICAM1), ICAM1 (gene 3383); test: BSK_3C_ICAM1: BioMAP Diversity Plus: 3C Assay for Intercellular Adhesion Molecule 1 (ICAM1) Biomarker Activity (AID 2283003); settings: primary human endothelial cells (HUVEC); actives raise or lower the signal
Procedure, shortened: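 Primary human umbilical vein endothelial cells in the BioMAP 3C system were exposed to chemicals for 24 h, then ICAM-1 was quantified by ELISA. Activity was fitted bidirectionally against the DMSO negative control baseline.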

[2] = molecular target: human Retinoic Acid Receptor beta (RARb), RARB (gene 5915) (UniProt P10826); test: ATG_RARb_TRANS: Attagene TRANS-FACTORIAL HepG2 Assay for human Retinoic Acid Receptor beta (AID 2283004; active means hit-call score of the fitted dose curve at least 0.9, where 1 is the maximum)
Chain of human Retinoic Acid Receptor beta (RARb), RARB (gene 5915) (P10826 whole entry, looked up, the tested form may be a part): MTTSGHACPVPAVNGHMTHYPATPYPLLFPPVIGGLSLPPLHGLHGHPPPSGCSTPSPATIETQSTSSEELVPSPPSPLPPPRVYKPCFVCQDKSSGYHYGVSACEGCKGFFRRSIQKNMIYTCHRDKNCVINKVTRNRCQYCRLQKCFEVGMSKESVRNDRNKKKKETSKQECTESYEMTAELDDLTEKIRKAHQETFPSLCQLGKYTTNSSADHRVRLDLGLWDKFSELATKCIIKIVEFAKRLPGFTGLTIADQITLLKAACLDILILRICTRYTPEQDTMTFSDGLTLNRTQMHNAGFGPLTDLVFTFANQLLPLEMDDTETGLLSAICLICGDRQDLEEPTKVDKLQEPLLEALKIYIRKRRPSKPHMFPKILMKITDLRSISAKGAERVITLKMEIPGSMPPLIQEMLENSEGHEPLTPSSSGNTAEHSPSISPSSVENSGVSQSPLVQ
Procedure, shortened: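 HepG2 cells transiently transfected with multiplexed GAL4-UAS reporter units expressing chimeric NR–Gal4 fusions; 24 h compound exposure. Reporter mRNA quantified by RT-PCR, 6-FAM labelling, HpaI digestion and capillary electrophoresis; gain-of-signal fitted against DMSO baseline.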

[3] = molecular target: Retinoic acid receptor alpha (Homo sapiens) (UniProt P10276); test: ATG_RARa_TRANS: Attagene TRANS-FACTORIAL HepG2 Assay for human Retinoic Acid Receptor alpha (RARa) (AID 2283005; active means hit-call score of the fitted dose curve at least 0.9, where 1 is the maximum)
Chain of Retinoic acid receptor alpha (Homo sapiens) (P10276 whole entry, looked up, the tested form may be a part): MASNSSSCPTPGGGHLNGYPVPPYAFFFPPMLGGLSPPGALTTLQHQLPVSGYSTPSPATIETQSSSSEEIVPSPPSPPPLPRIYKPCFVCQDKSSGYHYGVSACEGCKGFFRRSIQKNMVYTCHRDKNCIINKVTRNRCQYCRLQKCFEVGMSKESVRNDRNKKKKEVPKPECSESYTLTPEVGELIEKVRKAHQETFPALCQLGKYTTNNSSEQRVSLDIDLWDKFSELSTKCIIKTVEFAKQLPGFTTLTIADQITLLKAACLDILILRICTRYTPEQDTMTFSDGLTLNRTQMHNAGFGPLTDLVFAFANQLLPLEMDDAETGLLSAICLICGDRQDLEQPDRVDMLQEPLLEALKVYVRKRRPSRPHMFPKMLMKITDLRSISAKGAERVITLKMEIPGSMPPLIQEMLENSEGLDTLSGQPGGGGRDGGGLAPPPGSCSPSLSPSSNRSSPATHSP
Procedure, shortened: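 HepG2 cells transiently transfected with multiple reporter units expressing chimeric RARα-GAL4 fusion, with GAL4-UAS-driven reporters. After 24 h compound exposure, reporter mRNA induction quantified by RT-PCR and capillary electrophoresis with fluorescent labeling; gain-of-signal fitted relative to DMSO control.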

[4] = BSK_3C_Proliferation: Cell Proliferation Assessment in the BioMAP Diversity Plus: 3C Assay (AID 2283006); settings: primary human endothelial cells (HUVEC);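 on AC50: potency may reflect either rise or fall in cell number versus DMSO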
Procedure, shortened: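 Human umbilical vein endothelial cells were grown sub-confluent and exposed to chemical for 48 h, then fixed with 10% TCA and stained with 0.1% sulforhodamine B; absorbance at 560 nm gave relative cell number, fitted bidirectionally against DMSO baseline.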

[5] = molecular target: Peroxisome proliferator-activated receptor gamma (Homo sapiens) (UniProt P37231); test: ATG_PPARg_TRANS: Attagene TRANS-FACTORIAL HepG2 Assay for human Peroxisome Proliferator-activated Receptor-gamma (PPARg) (AID 2283007; active means hit-call score of the fitted dose curve at least 0.9, where 1 is the maximum)
Chain of Peroxisome proliferator-activated receptor gamma (Homo sapiens) (P37231 whole entry, looked up, the tested form may be a part): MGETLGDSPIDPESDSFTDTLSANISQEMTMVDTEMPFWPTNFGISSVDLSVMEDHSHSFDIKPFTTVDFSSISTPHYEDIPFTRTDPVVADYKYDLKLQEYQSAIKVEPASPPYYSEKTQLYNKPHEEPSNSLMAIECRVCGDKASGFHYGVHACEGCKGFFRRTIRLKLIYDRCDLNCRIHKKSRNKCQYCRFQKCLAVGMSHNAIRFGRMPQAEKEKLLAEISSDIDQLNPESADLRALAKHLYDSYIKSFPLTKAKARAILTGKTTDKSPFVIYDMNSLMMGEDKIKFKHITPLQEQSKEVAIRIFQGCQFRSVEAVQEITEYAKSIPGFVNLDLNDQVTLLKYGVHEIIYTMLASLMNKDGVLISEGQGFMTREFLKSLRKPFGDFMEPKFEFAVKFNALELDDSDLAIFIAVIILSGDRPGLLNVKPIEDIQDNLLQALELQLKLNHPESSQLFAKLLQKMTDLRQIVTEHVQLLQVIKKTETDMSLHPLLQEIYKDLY
Procedure, shortened: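 Transient transfection of HepG2 with GAL4-UAS-driven reporter units; chemical dosing 24 h; total RNA → oligo(dT) RT → PCR with reporter primers → 6-FAM primer extension → HpaI digest 2 h 37 C → capillary electrophoresis. Positive direction vs DMSO.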

[6] = molecular target: Nuclear receptor subfamily 1 group I member 2 (Homo sapiens) (UniProt O75469); test: ATG_PXR_TRANS: Attagene TRANS-FACTORIAL HepG2 Assay for human Pregnane X Receptor (PXR) (AID 2283008; active means hit-call score of the fitted dose curve at least 0.9, where 1 is the maximum)
Chain of Nuclear receptor subfamily 1 group I member 2 (Homo sapiens) (O75469 whole entry, looked up, the tested form may be a part): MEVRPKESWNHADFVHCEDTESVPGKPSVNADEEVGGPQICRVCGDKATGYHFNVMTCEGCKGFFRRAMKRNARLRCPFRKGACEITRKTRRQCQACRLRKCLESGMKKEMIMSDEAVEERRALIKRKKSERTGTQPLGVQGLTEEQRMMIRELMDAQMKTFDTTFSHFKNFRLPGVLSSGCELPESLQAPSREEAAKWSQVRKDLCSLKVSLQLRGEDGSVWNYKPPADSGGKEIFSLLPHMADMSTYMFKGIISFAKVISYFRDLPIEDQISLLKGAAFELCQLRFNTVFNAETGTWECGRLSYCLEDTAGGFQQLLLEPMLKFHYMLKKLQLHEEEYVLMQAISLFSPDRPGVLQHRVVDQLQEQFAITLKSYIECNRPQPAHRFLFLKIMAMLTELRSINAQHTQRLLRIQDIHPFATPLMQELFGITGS
Procedure, shortened: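 Fluorescence intensity of FAM-labelled, HpaI-digested reporter amplicons, separated by capillary electrophoresis, quantifies induction. HepG2 cells with PXR-Gal4 trans-reporter system were exposed 24 h; DMSO defines baseline.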

[7] = molecular target: human Retinoic Acid Receptor gamma (RARg), RARG (gene 5916) (UniProt P13631); test: ATG_RARg_TRANS: Attagene TRANS-FACTORIAL HepG2 Assay for human Retinoic Acid Receptor gamma (RARg) (AID 2283009; active means hit-call score of the fitted dose curve at least 0.9, where 1 is the maximum)
Chain of human Retinoic Acid Receptor gamma (RARg), RARG (gene 5916) (P13631 whole entry, looked up, the tested form may be a part): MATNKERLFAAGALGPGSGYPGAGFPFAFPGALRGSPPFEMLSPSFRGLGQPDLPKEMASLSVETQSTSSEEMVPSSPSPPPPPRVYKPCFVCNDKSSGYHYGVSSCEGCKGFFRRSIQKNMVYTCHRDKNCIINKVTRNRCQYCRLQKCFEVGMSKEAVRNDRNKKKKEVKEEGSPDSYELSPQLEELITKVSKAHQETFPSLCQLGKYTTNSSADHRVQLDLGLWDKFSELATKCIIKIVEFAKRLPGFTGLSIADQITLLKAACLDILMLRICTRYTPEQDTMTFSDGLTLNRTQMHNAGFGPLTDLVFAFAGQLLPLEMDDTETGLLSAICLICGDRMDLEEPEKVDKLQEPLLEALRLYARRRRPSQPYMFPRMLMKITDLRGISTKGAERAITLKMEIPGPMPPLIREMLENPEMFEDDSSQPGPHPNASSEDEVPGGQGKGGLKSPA
Procedure, shortened: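 HepG2 cells transiently transfected with multiplexed reporter units expressing chimeric RARg-GAL4 and GAL4-UAS-driven reporters; 24 h compound exposure. Reporter mRNA quantified by RT-PCR with fluorescent labelling and capillary electrophoresis; gain-of-signal fitted relative to DMSO baseline.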

[8] = molecular target: human RAR-related Orphan Receptor beta (RORb), RORB (gene 6096) (UniProt Q92753); test: ATG_RORb_TRANS: Attagene TRANS-FACTORIAL HepG2 Assay for human RAR-related Orphan Receptor beta (RORb) (AID 2283010; active means hit-call score of the fitted dose curve at least 0.9, where 1 is the maximum)
Chain of human RAR-related Orphan Receptor beta (RORb), RORB (gene 6096) (Q92753 whole entry, looked up, the tested form may be a part): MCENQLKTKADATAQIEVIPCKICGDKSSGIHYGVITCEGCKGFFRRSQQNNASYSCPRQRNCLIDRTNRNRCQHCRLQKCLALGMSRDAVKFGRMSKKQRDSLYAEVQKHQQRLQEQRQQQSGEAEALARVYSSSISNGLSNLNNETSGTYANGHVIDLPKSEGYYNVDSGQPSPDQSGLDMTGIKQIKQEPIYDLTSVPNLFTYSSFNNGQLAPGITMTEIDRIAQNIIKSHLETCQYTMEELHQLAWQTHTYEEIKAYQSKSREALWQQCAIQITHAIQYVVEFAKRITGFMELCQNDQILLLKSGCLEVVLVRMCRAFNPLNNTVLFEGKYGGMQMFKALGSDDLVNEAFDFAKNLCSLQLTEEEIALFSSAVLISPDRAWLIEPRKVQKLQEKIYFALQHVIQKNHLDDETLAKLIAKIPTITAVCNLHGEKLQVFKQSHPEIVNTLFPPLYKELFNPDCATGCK
Procedure, shortened: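 HepG2 cells were transiently transfected with multiplexed GAL4-UAS reporter units expressing chimeric nuclear receptor–GAL4 proteins, then dosed for 24 h. Reporter mRNA was quantified by RT-PCR with fluorescent labelling and capillary electrophoresis; gain of signal was fitted relative to DMSO.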

[9] = molecular target: human RAR-related Orphan Receptor gamma (RORg), RORC (gene 6097) (UniProt P51449); test: ATG_RORg_TRANS: Attagene TRANS-FACTORIAL HepG2 Assay for human RAR-related Orphan Receptor gamma (RORg) (AID 2283011; active means hit-call score of the fitted dose curve at least 0.9, where 1 is the maximum)
Chain of human RAR-related Orphan Receptor gamma (RORg), RORC (gene 6097) (P51449 whole entry, looked up, the tested form may be a part): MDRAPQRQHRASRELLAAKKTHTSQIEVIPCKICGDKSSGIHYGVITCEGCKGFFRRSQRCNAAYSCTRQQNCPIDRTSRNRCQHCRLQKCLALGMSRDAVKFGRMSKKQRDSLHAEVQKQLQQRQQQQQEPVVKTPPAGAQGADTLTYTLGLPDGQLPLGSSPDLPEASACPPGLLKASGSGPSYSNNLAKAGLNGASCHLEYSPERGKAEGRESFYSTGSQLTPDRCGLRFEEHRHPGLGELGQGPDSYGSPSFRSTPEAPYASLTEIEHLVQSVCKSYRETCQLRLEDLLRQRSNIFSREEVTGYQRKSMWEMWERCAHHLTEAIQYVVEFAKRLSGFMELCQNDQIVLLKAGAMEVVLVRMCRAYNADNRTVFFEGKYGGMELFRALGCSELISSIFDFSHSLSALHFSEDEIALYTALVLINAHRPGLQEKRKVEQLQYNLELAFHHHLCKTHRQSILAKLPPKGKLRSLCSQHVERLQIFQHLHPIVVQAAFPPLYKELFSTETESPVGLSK
Procedure, shortened: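 Readout: reporter transcript induction (RT-PCR, fluorescent primer extension, capillary electrophoresis) after 24 h compound exposure of transiently transfected HepG2 cells carrying a RORg-Gal4 chimera and GAL4-UAS reporters; DMSO served as baseline, with increasing signal fitted.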

[10] = molecular target: Retinoic acid receptor RXR-alpha (Homo sapiens) (UniProt P19793); test: ATG_RXRa_TRANS: Attagene TRANS-FACTORIAL HepG2 Assay for human Retinoid X Receptor alpha (RXRa) (AID 2283012; active means hit-call score of the fitted dose curve at least 0.9, where 1 is the maximum)
Chain of Retinoic acid receptor RXR-alpha (Homo sapiens) (P19793 whole entry, looked up, the tested form may be a part): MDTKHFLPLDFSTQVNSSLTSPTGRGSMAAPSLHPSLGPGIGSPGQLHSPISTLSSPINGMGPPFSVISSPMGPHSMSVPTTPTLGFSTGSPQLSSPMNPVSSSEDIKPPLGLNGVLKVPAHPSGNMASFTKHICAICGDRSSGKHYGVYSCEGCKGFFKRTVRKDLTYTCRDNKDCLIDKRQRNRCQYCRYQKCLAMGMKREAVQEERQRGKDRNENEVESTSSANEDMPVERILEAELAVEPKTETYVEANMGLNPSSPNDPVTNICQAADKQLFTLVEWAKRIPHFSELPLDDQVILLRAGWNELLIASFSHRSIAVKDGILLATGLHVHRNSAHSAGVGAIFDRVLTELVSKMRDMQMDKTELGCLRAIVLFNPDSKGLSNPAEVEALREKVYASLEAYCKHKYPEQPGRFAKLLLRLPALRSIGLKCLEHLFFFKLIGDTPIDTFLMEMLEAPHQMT
Procedure, shortened: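 HepG2 cells transiently transfected with multiplexed GAL4-UAS reporter units and chimeric NR-GAL4 fusions, dosed 24 h. Reporter mRNA measured by RT-PCR, FAM labelling, HpaI digestion and capillary electrophoresis; gain-of-signal fitted relative to DMSO baseline.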

[11] = read-out: E-selectin (Homo sapiens) (UniProt P16581); test: BSK_3C_Eselectin: BioMAP Diversity Plus: 3C Assay for Eselectin Biomarker Activity (AID 2283015); settings: primary human endothelial cells (HUVEC); actives raise or lower the signal
Procedure, shortened: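 Primary human umbilical vein endothelial cells (3C system) were dosed with chemical and cell-surface E-selectin measured by ELISA 24 h later. Bidirectional curve fitting used DMSO as negative control and baseline.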

[12] = read-out: Interleukin-1 alpha (IL1a), IL1A (gene 3552); test: BSK_BE3C_IL1a: BioMAP Diversity Plus: BE3C Assay for Interleukin-1 alpha (IL1a) Biomarker Activity (AID 2283016); settings: primary human bronchial epithelial cells; actives raise or lower the signal
Procedure, shortened: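 Human primary bronchial epithelial cells (BE3C system) were dosed with compound and IL-1a measured by ELISA 24 h later. Activity was fitted bidirectionally against DMSO baseline; cytotoxicity was tracked in parallel cultures by SRB total-protein staining.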

[13] = read-out: Monocyte Chemoattractant Protein-1 (MCP1), CCL2 (gene 6347); test: BSK_3C_MCP1: BioMAP Diversity Plus: 3C Assay for Monocyte Chemoattractant Protein-1 (MCP1) Biomarker Activity (AID 2283017); settings: primary human endothelial cells (HUVEC); actives raise or lower the signal
Procedure, shortened: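 Primary human umbilical vein endothelial cells (3C system) were exposed to test chemical for 24 h, after which MCP-1 was quantified by ELISA. Activity was fitted bidirectionally against DMSO as negative control and baseline.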

[14] = read-out: Monocyte Chemoattractant Protein-1 (MCP1), CCL2 (gene 6347); test: BSK_4H_MCP1: BioMAP Diversity Plus: 4H Assay for Monocyte Chemoattractant Protein-1 (MCP1) Biomarker Activity (AID 2283018); settings: primary human endothelial cells (HUVEC); actives raise or lower the signal
Procedure, shortened: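 Human umbilical vein endothelial cells (4H system) dosed with chemical; MCP-1 measured by ELISA 24 h after dosing. Bidirectional curve fitting against DMSO negative control as baseline; parallel SRB total-protein staining tracks overt cytotoxicity.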

[15] = read-out: Human Leukocyte Antigen - DR isotype (HLADR), HLA-DRA (gene 3122); test: BSK_3C_HLADR: BioMAP Diversity Plus: 3C Assay for Human Leukocyte Antigen - DR isotype (HLADR) Biomarker Activity (AID 2283019); settings: primary human endothelial cells (HUVEC); actives raise or lower the signal
Procedure, shortened: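 Primary human umbilical vein endothelial cells (3C system) were dosed with compound and cell-surface HLA-DR was quantified by ELISA at 24 h. Activity was fitted bidirectionally against DMSO as negative control and baseline.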

[16] = read-out: Interleukin-8 (IL8), CXCL8 (gene 3576); test: BSK_3C_IL8: BioMAP Diversity Plus: 3C Assay for Interleukin-8 (IL8) Biomarker Activity (AID 2283020); settings: primary human endothelial cells (HUVEC); actives raise or lower the signal
Procedure, shortened: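 Primary human umbilical vein endothelial cells (3C system) were exposed to test chemical for 24 h, then IL-8 was quantified by ELISA. Responses were fitted bidirectionally against DMSO vehicle as baseline.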

[17] = read-out: Monokine induced gamma interferon (MIG), CXCL9 (gene 4283); test: BSK_3C_MIG: BioMAP Diversity Plus: 3C Assay for Monokine induced gamma interferon (MIG) Biomarker Activity (AID 2283021); settings: primary human endothelial cells (HUVEC); actives raise or lower the signal
Procedure, shortened: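 Primary human umbilical vein endothelial cells in the 3C system were exposed to chemical for 24 h, after which MIG was quantified by ELISA. Activity was fitted bidirectionally against DMSO as negative control and baseline.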

[18] = molecular target: human Vitamin D Receptor (VDR), VDR (gene 7421) (UniProt P11473); test: ATG_VDR_TRANS: Attagene TRANS-FACTORIAL HepG2 Assay for human Vitamin D Receptor (VDR) (AID 2283022; active means hit-call score of the fitted dose curve at least 0.9, where 1 is the maximum)
Chain of human Vitamin D Receptor (VDR), VDR (gene 7421) (P11473 whole entry, looked up, the tested form may be a part): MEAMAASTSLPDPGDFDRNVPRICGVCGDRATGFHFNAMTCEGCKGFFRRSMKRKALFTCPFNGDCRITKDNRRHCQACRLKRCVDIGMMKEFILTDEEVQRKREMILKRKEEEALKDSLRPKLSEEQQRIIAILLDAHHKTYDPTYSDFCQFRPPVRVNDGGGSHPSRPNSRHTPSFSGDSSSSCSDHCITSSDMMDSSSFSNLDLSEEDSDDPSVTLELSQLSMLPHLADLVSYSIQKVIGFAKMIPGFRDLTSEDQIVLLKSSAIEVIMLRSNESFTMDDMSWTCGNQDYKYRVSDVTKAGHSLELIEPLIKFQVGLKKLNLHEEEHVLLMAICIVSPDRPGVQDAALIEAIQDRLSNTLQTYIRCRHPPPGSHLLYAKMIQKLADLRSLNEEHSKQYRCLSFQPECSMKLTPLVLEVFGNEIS
Procedure, shortened: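 HepG2 cells were transiently transfected with multiple GAL4-UAS reporter units, so signal reflects exogenous chimeric receptor-Gal4 activity. After 24 h compound exposure, reporter mRNA was measured by RT-PCR, fluorescent labelling and capillary electrophoresis, fitted for gain of signal versus DMSO.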

[19] = molecular target: human Thyroid Receptor alpha (THRa1), THRA (gene 7067) (UniProt P10827); test: ATG_THRa1_TRANS: Attagene TRANS-FACTORIAL HepG2 Assay for human Thyroid Receptor alpha (THRa1) (AID 2283014; active means hit-call score of the fitted dose curve at least 0.9, where 1 is the maximum)
Procedure, shortened: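 HepG2 cells transiently transfected with multiplexed GAL4-UAS reporter units for exogenous chimeric THRa1-Gal4; reporter mRNA measured 24 h after dosing by RT-PCR, 6-FAM labelling, HpaI digestion and capillary electrophoresis. Gain-of-signal fitted versus DMSO baseline.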

[20] = molecular target: human Retinoid X Receptor beta (RXRb), RXRB (gene 6257) (UniProt P28702); test: ATG_RXRb_TRANS: Attagene TRANS-FACTORIAL HepG2 Assay for human Retinoid X Receptor beta (RXRb) (AID 2283013; active means hit-call score of the fitted dose curve at least 0.9, where 1 is the maximum)
Procedure, shortened: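 HepG2 cells transiently transfected with multiplexed reporter units driven by GAL4-UAS and exogenous chimeric NR-Gal4 proteins; treated 24 h. Reporter mRNA measured by RT-PCR, 6-FAM labelling and capillary electrophoresis; gain-of-signal fitted versus DMSO baseline.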

Measured: AC50

Chain of E-selectin (Homo sapiens) (P16581 whole entry, looked up): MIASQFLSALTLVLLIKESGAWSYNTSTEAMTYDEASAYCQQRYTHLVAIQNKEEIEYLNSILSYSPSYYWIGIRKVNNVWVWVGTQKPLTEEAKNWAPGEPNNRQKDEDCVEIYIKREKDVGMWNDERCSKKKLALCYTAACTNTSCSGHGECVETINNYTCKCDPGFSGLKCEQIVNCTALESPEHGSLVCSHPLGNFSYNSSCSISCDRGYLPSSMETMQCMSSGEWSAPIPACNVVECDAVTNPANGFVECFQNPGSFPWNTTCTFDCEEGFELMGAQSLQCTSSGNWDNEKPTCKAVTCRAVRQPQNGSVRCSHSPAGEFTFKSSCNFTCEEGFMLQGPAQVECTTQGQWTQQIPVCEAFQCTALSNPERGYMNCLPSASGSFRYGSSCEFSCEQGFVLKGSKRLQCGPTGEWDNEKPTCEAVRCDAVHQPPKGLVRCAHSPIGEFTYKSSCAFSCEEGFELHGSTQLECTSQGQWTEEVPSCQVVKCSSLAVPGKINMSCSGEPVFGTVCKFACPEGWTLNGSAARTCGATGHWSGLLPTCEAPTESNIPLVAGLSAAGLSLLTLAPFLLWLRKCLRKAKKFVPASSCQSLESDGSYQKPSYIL

O=S(=O)(O)C(F)(F)C(F)(F)C(F)(F)C(F)(F)C(F)(F)C(F)(F)C(F)(F)C(F)(F)C(F)(F)C(F)(F)F
inactive: [1] | [2] | [3] | [5] | [6] | [7] | [8] | [9] | [10] | [11] | [13] | [14] | [15] | [16] | [17] | [18]
active: [4] 13.3 µM | [11] 10.2 µM | [12] 13.3 µM and 10.6 µM

O=C(NCc1ncc(C(F)(F)F)cc1Cl)c1c(Cl)cccc1Cl
active: [5] 13.7 µM | [6] 0.675 µM
not listed: [8] | [9] | [19] | [20]
inactive: all other assays above

CCOC(=O)CN[C@@H](C(=O)N1CC[C@H]1C(=O)NCc1ccc(/C(N)=N/O)cc1)C1CCCCC1
not listed: [2] | [3] | [8] | [9] | [20]
inactive: all other assays above

CC1=NN(c2ccccc2)C(=O)C1
active: [5] 57.1 µM and 17.3 µM
not listed: [2] | [7] | [18] | [20]
inactive: all other assays above

O=C(O)CCC(F)(F)C(F)(F)C(F)(F)C(F)(F)C(F)(F)C(F)(F)F
active: [5] 73.4 µM
not listed: [2] | [3] | [7] | [19] | [20]
inactive: all other assays above

C=CC(C)(CCC=C(C)C)OC(C)=O (configuration not stated)
active: [4] 34.2 µM | [6] 29.5 µM | [11] 32.1 µM | [13] 35.2 µM | [14] 27 µM | [15] 28.2 µM
not listed: [2] | [3] | [7] | [19]
inactive: all other assays above
